# According to the supplement of paper PMC8728848:
# The sample as a whole holds a higher share of the strongest signals than the screen did.
# B1: HA-11100 (Pseudomonas aeruginosa), Q02G51_PSEAB (protein)
# chain: QFNPNEIKISQQGKTTLIDQSTQRAIINWKGFDVSADEAVRFNQPGVTSSTLNRVTAGQESVIAGRISAPGQVIIYNSNGVVFSGSAKVDVGSLITTTANISDEHFRQGKLIFDQPGNPDARIVNDGSISVAEKGLAAFVAPSVANNGVINARLGTVAMAAGNAATIDLYG
# Experiments:
# Experiment in all cases: glycan array binding signal (z-score within array); higher = stronger binding
# Settings in all cases: glycan notation: IUPAC condensed, linker removed
# [1] = biological target: Fuc(a1-2)Gal
# In short: (§1)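 Glycan array binding is given as a within-array Z-score, which can be read as non-binding when negative. The arrays, 3228 of them, came from the Consortium for Functional Glycomics database and were retained only where the protein sequence was available. Z-scores were averaged across arrays of the same protein sequence at different concentrations or buffers and across linkers.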
# [2] = biological target: Fuc(a1-2)Gal(b1-4)Fuc(a1-3)]GlcNAc(b1-2)Man(a1-3)[Fuc(a1-2)Gal(b1-4)[Fuc(a1-3)]GlcNAc(b1-2)Man(a1-6)]Man(b1-4)GlcNAc(b1-4)GlcNAc
# In short: as §1
# [3] = biological target: Fuc(a1-2)Gal(b1-4)[Fuc(a1-3)]GlcNAc
# In short: as §1
# [4] = biological target: Fuc(a1-2)[Gal(a1-3)]Gal(b1-3)GalNAc
# In short: as §1
# [5] = biological target: Fuc(a1-2)[Gal(a1-3)]Gal(b1-3)GlcNAc(b1-2)Man(a1-3)[Fuc(a1-2)[Gal(a1-3)]Gal(b1-3)GlcNAc(b1-2)Man(a1-6)]Man(b1-4)GlcNAc(b1-4)GlcNAc
# In short: as §1
# [6] = biological target: Fuc(a1-2)[Gal(a1-3)]Gal(b1-4)[Fuc(a1-3)]Glc
# In short: as §1
# [7] = biological target: Fuc(a1-2)[GalNAc(a1-3)]Gal(b1-3)GalNAc(b1-3)Gal(a1-4)Gal(b1-4)Glc
# In short: as §1
# [8] = biological target: Fuc(a1-2)[GalNAc(a1-3)]Gal(b1-4)Glc
# In short: as §1
# [9] = biological target: Fuc(a1-2)[GalNAc(b1-3)]Gal
# In short: as §1
# [10] = biological target: Fuc(a1-3)[Gal(b1-4)]GlcNAc(b1-2)Man(a1-3)[Fuc(a1-3)[Gal(b1-4)]GlcNAc(b1-2)Man(a1-6)]Man(b1-4)GlcNAc(b1-4)[Fuc(a1-6)]GlcNAc
# In short: as §1
# [11] = biological target: Fuc(a1-3)[GalNAc(b1-4)]GlcNAc
# In short: as §1
# [12] = biological target: Gal(a1-3)Gal(b1-3)GlcNAc(b1-6)GalNAc
# In short: as §1
# [13] = biological target: Gal(a1-3)Gal(b1-4)GlcNAc(b1-2)Man(a1-3)[Gal(a1-3)Gal(b1-4)GlcNAc(b1-2)Man(a1-6)]Man(b1-4)GlcNAc(b1-4)GlcNAc
# In short: as §1
# [14] = biological target: Gal(b1-4)GlcNAc(a1-6)Gal(b1-4)GlcNAc
# In short: as §1
# [15] = biological target: Gal(b1-4)GlcNAc(b1-2)Man(a1-3)[Gal(b1-4)GlcNAc(b1-2)Man(a1-6)]Man(b1-4)GlcNAc(b1-4)GlcNAc
# In short: as §1
# [16] = biological target: Gal(b1-4)GlcNAc(b1-2)[Gal(b1-4)GlcNAc(b1-4)]Man(a1-3)[GlcNAc(b1-4)][Gal(b1-4)GlcNAc(b1-2)[Gal(b1-4)GlcNAc(b1-6)]Man(a1-6)]Man(b1-4)GlcNAc(b1-4)GlcNAc
# In short: as §1
# [17] = biological target: Gal(b1-4)GlcNAc(b1-2)[Gal(b1-4)GlcNAc(b1-6)]Man(a1-6)[Gal(b1-4)GlcNAc(b1-2)Man(a1-3)]Man(b1-4)GlcNAc(b1-4)GlcNAc
# In short: as §1
# [18] = biological target: Gal(b1-4)GlcNAc(b1-3)Gal(b1-4)GlcNAc(b1-2)Man(a1-3)[Gal(b1-4)GlcNAc(b1-3)Gal(b1-4)GlcNAc(b1-2)Man(a1-6)]Man(b1-4)GlcNAc(b1-4)[Fuc(a1-6)]GlcNAc
# In short: as §1
# [19] = biological target: Gal(b1-4)GlcNAc(b1-3)Gal(b1-4)GlcNAc(b1-2)[Gal(b1-4)GlcNAc(b1-3)Gal(b1-4)GlcNAc(b1-6)]Man(a1-6)[Gal(b1-4)GlcNAc(b1-3)Gal(b1-4)GlcNAc(b1-2)Man(a1-3)]Man(b1-4)GlcNAc(b1-4)GlcNAc
# In short: as §1
# [20] = biological target: Gal(b1-4)GlcNAc(b1-3)Gal(b1-4)GlcNAc(b1-3)Gal(b1-4)GlcNAc(b1-3)Gal(b1-4)GlcNAc(b1-2)Man(a1-3)[Gal(b1-4)GlcNAc(b1-3)Gal(b1-4)GlcNAc(b1-3)Gal(b1-4)GlcNAc(b1-3)Gal(b1-4)GlcNAc(b1-2)Man(a1-6)]Man(b1-4)GlcNAc(b1-4)[Fuc(a1-6)]GlcNAc
# In short: as §1
# [21] = biological target: Gal(b1-4)GlcNAc(b1-3)Gal(b1-4)GlcNAc(b1-3)Gal(b1-4)GlcNAc(b1-3)Gal(b1-4)GlcNAc(b1-2)[Gal(b1-4)GlcNAc(b1-3)Gal(b1-4)GlcNAc(b1-3)Gal(b1-4)GlcNAc(b1-3)Gal(b1-4)GlcNAc(b1-6)]Man(a1-6)[Gal(b1-4)GlcNAc(b1-3)Gal(b1-4)GlcNAc(b1-3)Gal(b1-4)GlcNAc(b1-3)Gal(b1-4)GlcNAc(b1-2)Man(a1-3)]Man(b1-4)GlcNAc(b1-4)[Fuc(a1-6)]GlcNAc
# In short: as §1
# [22] = biological target: Gal(b1-4)GlcNAc(b1-3)Gal(b1-4)GlcNAc(b1-3)Gal(b1-4)GlcNAc(b1-3)Gal(b1-4)GlcNAc(b1-3)Gal(b1-4)GlcNAc(b1-3)Gal(b1-4)GlcNAc(b1-2)Man(a1-3)[Gal(b1-4)GlcNAc(b1-3)Gal(b1-4)GlcNAc(b1-3)Gal(b1-4)GlcNAc(b1-3)Gal(b1-4)GlcNAc(b1-3)Gal(b1-4)GlcNAc(b1-3)Gal(b1-4)GlcNAc(b1-2)Man(a1-6)]Man(b1-4)GlcNAc(b1-4)GlcNAc
# In short: as §1
# [23] = biological target: Gal3S(b1-4)[Fuc(a1-3)]GlcNAc6S
# In short: as §1
# [24] = biological target: GalNAc(b1-4)GlcNAc(b1-3)GalNAc(b1-4)GlcNAc
# In short: as §1
# [25] = biological target: GalNAc4S6S(b1-4)GlcNAc
# In short: as §1
# [26] = biological target: GlcA(b1-3)Gal
# In short: as §1
# [27] = biological target: GlcNAc(b1-2)[GlcNAc(b1-4)]Man(a1-3)[GlcNAc(b1-2)Man(a1-6)]Man(b1-4)GlcNAc(b1-4)GlcNAc
# In short: as §1
# [28] = biological target: GlcNAc(b1-3)Gal(b1-4)Glc
# In short: as §1
# [29] = biological target: GlcNAc(b1-3)Gal(b1-4)GlcNAc(b1-3)Gal(b1-4)GlcNAc(b1-2)Man(a1-3)[GlcNAc(b1-3)Gal(b1-4)GlcNAc(b1-3)Gal(b1-4)GlcNAc(b1-2)Man(a1-6)]Man(b1-4)GlcNAc(b1-4)GlcNAc
# In short: as §1
# [30] = biological target: MurNAc(b1-4)GlcNAc
# In short: as §1
# [31] = biological target: Neu5Ac(a2-3)Gal
# In short: as §1
# [32] = biological target: Neu5Ac(a2-3)Gal(b1-3)GalNAc(b1-4)[Neu5Ac(a2-8)Neu5Ac(a2-3)]Gal(b1-4)Glc
# In short: as §1
# [33] = biological target: Neu5Ac(a2-3)Gal(b1-3)GlcNAc(b1-2)Man
# In short: as §1
# [34] = biological target: Neu5Ac(a2-3)Gal(b1-4)GlcNAc(b1-2)Man(a1-3)[GlcNAc(b1-4)][Neu5Ac(a2-3)Gal(b1-4)GlcNAc(b1-2)Man(a1-6)]Man(b1-4)GlcNAc(b1-4)GlcNAc
# In short: as §1
# [35] = biological target: Neu5Ac(a2-3)Gal(b1-4)GlcNAc(b1-3)Gal(b1-4)GlcNAc
# In short: as §1
# [36] = biological target: Neu5Ac(a2-3)Gal(b1-4)GlcNAc(b1-3)Gal(b1-4)[Fuc(a1-3)]GlcNAc
# In short: as §1
# [37] = biological target: Neu5Ac(a2-3)Gal(b1-4)GlcNAc(b1-6)[Neu5Ac(a2-3)Gal(b1-3)]GalNAc
# In short: as §1
# [38] = biological target: Neu5Ac(a2-3)Gal(b1-4)GlcNAc6S
# In short: as §1
# [39] = biological target: Neu5Ac(a2-3)Gal(b1-4)[Fuc(a1-3)]GlcNAc(b1-6)[Gal(b1-3)]GalNAc
# In short: as §1
# [40] = biological target: Neu5Ac(a2-6)GalNAc(b1-4)GlcNAc
# In short: as §1
# [41] = biological target: Neu5Ac(a2-6)GlcNAc(b1-4)GlcNAc
# In short: as §1
# [42] = biological target: Neu5Ac(a2-8)Neu5Ac(a2-8)Neu5Ac
# In short: as §1
# [43] = biological target: Neu5Gc(a2-3)Gal(b1-4)[Fuc(a1-3)]GlcNAc
# In short: as §1
binder,measurement,setting,value
B1,glycan array binding signal (z-score),[1],-0.09
same,glycan array binding signal (z-score),[2],3.58
same,glycan array binding signal (z-score),[3],-0.134
same,glycan array binding signal (z-score),[4],-0.312
same,glycan array binding signal (z-score),[5],7.81
same,glycan array binding signal (z-score),[6],0.052
same,glycan array binding signal (z-score),[7],0.044
same,glycan array binding signal (z-score),[8],-0.174
same,glycan array binding signal (z-score),[9],-0.384
same,glycan array binding signal (z-score),[10],3.33
same,glycan array binding signal (z-score),[11],-0.403
same,glycan array binding signal (z-score),[12],-0.463
same,glycan array binding signal (z-score),[13],3.53
same,glycan array binding signal (z-score),[14],-0.29
same,glycan array binding signal (z-score),[15],-0.512
same,glycan array binding signal (z-score),[16],3.28
same,glycan array binding signal (z-score),[17],7.59
same,glycan array binding signal (z-score),[18],10.5
same,glycan array binding signal (z-score),[19],5.77
same,glycan array binding signal (z-score),[20],2.99
same,glycan array binding signal (z-score),[21],3.24
same,glycan array binding signal (z-score),[22],1.87
same,glycan array binding signal (z-score),[23],-0.451
same,glycan array binding signal (z-score),[24],0.008
same,glycan array binding signal (z-score),[25],-0.38
same,glycan array binding signal (z-score),[26],-0.243
same,glycan array binding signal (z-score),[27],-0.37
same,glycan array binding signal (z-score),[28],-0.359
same,glycan array binding signal (z-score),[29],3.34
same,glycan array binding signal (z-score),[30],0.053
same,glycan array binding signal (z-score),[31],-0.148
same,glycan array binding signal (z-score),[32],-0.214
same,glycan array binding signal (z-score),[33],-0.402
same,glycan array binding signal (z-score),[34],-0.268
same,glycan array binding signal (z-score),[35],-0.347
same,glycan array binding signal (z-score),[36],-0.737
same,glycan array binding signal (z-score),[37],-0.222
same,glycan array binding signal (z-score),[38],-0.016
same,glycan array binding signal (z-score),[39],4.78
same,glycan array binding signal (z-score),[40],-0.851
same,glycan array binding signal (z-score),[41],-0.421
same,glycan array binding signal (z-score),[42],-0.333
same,glycan array binding signal (z-score),[43],-0.065
